From the supplement of paper PMC6555819

Assays:
Experiment in all cases: PBM binding z-score (relative to random genomic background probes); higher = stronger binding; sequences stand for … in GC…GCGATTGACAGCGTAGAATGAAGG
[1] = tested on: LXRa homodimer (NR concentration 270 nM)
In short: (§1)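 Scanned fluorescence from custom Agilent 4×180K protein-binding microarrays was regression-normalized. Binding z-scores use random background probes as reference. Ligand-free nuclear receptor dimers were incubated on the arrays for 1 h and detected with antibodies against each partner (one per run).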

[2] = tested on: LXRb homodimer (NR concentration 270 nM)
In short: as §1

[3] = tested on: PPARg:RXRa (NR concentration 180 nM, RXRa partner concentration 90 nM)
In short: as §1

[4] = tested on: PPARg:RXRa 270nM:90nM, anti-RXR (NR concentration 270 nM, RXRa partner concentration 90 nM)
In short: as §1

[5] = tested on: PPARg:RXRa 30nM:10nM, anti-RXR (NR concentration 30 nM, RXRa partner concentration 10 nM)
In short: as §1

[6] = tested on: PPARg:RXRa 90nM:30nM, anti-RXR (NR concentration 90 nM, RXRa partner concentration 30 nM)
In short: as §1

[7] = tested on: PPARg:RXRa DBDmut IVT, anti-RXR (DBD mutation: RXRa K156A/R161A, NR concentration 270 nM, RXRa partner concentration 90 nM)
In short: as §1

[8] = tested on: PPARa:RXRa (NR concentration 270 nM, RXRa partner concentration 90 nM)
In short: as §1

Sequence | PBM binding z-score [1] | PBM binding z-score [2] | PBM binding z-score [3] | PBM binding z-score [4] | PBM binding z-score [5] | PBM binding z-score [6] | PBM binding z-score [7] | PBM binding z-score [8]
CAAACAAGGTCACCGGAAGGTCAAAGTCCGCATG | 6.36 | 2.43 | 8.84 | 7.81 | 4.78 | 7.17 | 5.54 | 
CGTCAAAGGTCATAGGAGGTCAGTGAAGACAGAT | 6.84 | 3.02 | 8.97 | 8.33 | 5.97 | 7.99 | 4.36 | 
CAAACGAGGTCACGAAAGGTCAAAGTCGAATGAC | 9.67 | 3.56 | 10.1 | 8.71 | 6.72 | 8.74 | 6.75 | 
TATACAGGGTCAAAGGTCAGAGTACGAATGTCGA | 4.72 | 3.86 |  | 9.79 | 9.88 | 10.9 | 3.73 | 
CGTCAAAGGTCAAGGTAACGTAACAGAAAGCAGC | 2.47 | 2.82 | 9.12 | 8.51 | 6.2 | 8.31 | 4.8 | 
AATACGGGGTCATCGTAGGCCAGAGTACGCACAG | 4.62 | 2.94 | 9.53 | 8.49 | 6.12 | 7.88 | 4.48 | 
ACTCGGAGGTCAAAGGTCAGAGCTACGCCAGTGA | 5.1 | 2.98 |  | 9.47 | 9.38 | 10.2 | 4.46 | 
TCTAGTAGGTCAAAGGTCACACACTCGAAATGCG | 5.52 | 2.6 |  | 11.6 | 13 | 14.2 | 8.19 | 
TGTCAAAGGTCAAAGGTAACGTAAGTATCCACAC | 4.19 | 4.32 |  | 9.9 | 8.47 | 10.5 | 4.01 | 
CGTCAAAGTTCAAGGTCACGTAACAGAAAGCAGC | 5.71 | 2.05 | 6.83 | 6.7 | 3.83 | 5.84 | 2.03 | 
ATCGAAAGGTCAAAGGTGAGTATACCCACCCGAA | 4.82 | 4.53 |  | 8.89 | 6.69 | 8.79 | 4.23 | 
CCTTAGGGGTCACTCCAGGTTATAGCATCGGAGT | 3.9 | 1.26 | 7.77 | 7.74 | 4.31 | 6.51 | 3.7 | 
AGTCAAAGGTCATCTAGGTAACGTAAGATATGCT | 4.61 | 5.04 |  | 8.23 | 6.82 | 8.3 | 4.12 | 
CAAACAAGGTCACGAAAGGTCAAAGTCGAATGAC | 8.69 | 3.83 | 9.38 | 8.37 | 5.8 | 7.95 | 5.71 | 
TTACCAAGGTCAAAGGTCGTTGATGCACGCCTTG | 4.68 | 1.83 |  | 8.91 | 8.91 | 10.4 | 4.35 | 
TCTCGGAGGTCACGAAAGGTCAGAGCTCGACATC | 6.78 | 2.06 | 8.27 | 7.76 | 5.31 | 7.09 | 4.43 | 
CGTCAAAGGTCAACTAAGGTAACGTAAAGCACGC | 3.42 | 4.64 | 9.18 | 8.77 | 6.39 | 8.42 | 5.01 | 
CGTCAAAGGTCAAGGTCAGTGAAAGAGACTCGAA | 3.09 | 3.05 |  | 8.78 | 6.2 | 8.38 | 4.74 | 
GCTTACGGGTCAAAGGTCATAGCATGAATAGAAT | 4.02 | 1.77 |  | 10.4 | 12.9 | 12.5 | 5.72 | 

Sequence | PBM binding z-score [1] | PBM binding z-score [2] | PBM binding z-score [3] | PBM binding z-score [4] | PBM binding z-score [5] | PBM binding z-score [6] | PBM binding z-score [7] | PBM binding z-score [8]
CGTCAAAGGTCAAAGGTCAGTGAAGAGATGACGG | 5.49 | 4.46 | 11.4 | 9.58 | 9.03 | 10.4 | 5.34 | 
TATACGGGGTCAAAGGCCAGAGTACGAATGTCGA | 4.73 | 5.42 |  | 9.09 | 7.56 | 9.05 | 4.38 | 
CAAACGAGGTCAAGAGGTCAAAGTCCGCTTCCCG | 7.48 | 2.92 | 9.67 | 7.84 | 5.59 | 7.61 | 6.04 | 
CAAACAAGGTCACAGAGGTCAAAGTCCGTGCGTA | 8.49 | 3.24 | 9.2 | 8.4 | 5.17 | 7.73 | 6.04 | 
CAAACGAGGTCACAGAGGTCAAAGTCCGTGCGTA | 8.64 | 3.01 | 9.94 | 8.76 | 6.47 | 8.53 | 6.82 | 
ATCGAAAGGTCAACGAGGTGAGTATACACCGTTT | 4.35 | 3.41 | 8.38 | 7.87 | 5.13 | 7.2 | 3.84 | 
ATCGAAAGGTCATGAGGTGAGTATACAGAAAGGC | 4.02 | 2.52 | 9.07 | 7.95 | 5.41 | 7.18 | 4.25 | 
CCTTAGGGGTCACGAGGTTATAGCACGACGAGCG | 1.59 | 0.631 |  | 9.08 | 6.93 | 8.31 | 5.82 | 
TGTCAAAGTTCAAAGGTCACGTAAGTATCCACAC | 7.63 | 3.24 |  | 9.52 | 7.66 | 10.2 | 1.46 | 
CGTTCAAGGTCAAAGGTCAGTGAAGAGATGACGG | 4.39 | 2.52 |  | 9.86 | 11.2 | 11.5 | 5.39 | 7.05
CCTTAGGGGTCAAGGTTATAGCACGGGTGGTACG | 1.33 | 1.15 | 8.58 | 7.98 | 5.01 | 7.42 | 3.07 | 
CAAACGAGGTCAAGGTCAAAGTCGGTTTGTGCCA | 4.79 | 2.41 | 9.01 | 7.98 | 5.75 | 7.37 | 6.4 | 
ACTTAGGGGTCAACGAGGTTATAGCACGCGTATA | 2.91 | 2.35 | 9.33 | 8.62 | 6.08 | 8.5 | 5.4 | 
CGTCAAAGGTCAATGCTAGGTCAGTGAAAGCATT | 4.73 | 3.46 | 8.14 | 8.21 | 5.21 | 7.67 | 4.79 | 
CAAAATAGGTCACAGAGGTCAAAGTCCGTGCGTA | 7.45 | 2.61 | 9.92 | 8.39 | 6.56 | 8.55 | 7.62 | 
GCTTAGGGGTCAAAGGTTATAGCATGAATAGAAT | 1.95 | 2.82 | 11.8 | 9.66 | 9.13 | 10.2 | 5.79 | 
CTCGAAAGGTCATGCTCAGGTGAGTATACCAAAC | 3.89 | 2.44 | 7.63 | 8.05 | 4.38 | 6.89 | 4.16 | 
CAAACGAGGTCACCGGAAGGTCAAAGTCCGCATG | 6.35 | 2.17 | 9.26 | 8.2 | 5.78 | 7.55 | 6.23 | 
CCTCGGAGGTCAACAGGAGGTCAGAGCTGCCAGA | 4.43 | 1.49 | 6.66 | 6.55 | 2.94 | 5.21 | 3.21 | 
